Data as given in ChEMBL document CHEMBL3988442, “University of Dundee, Small-Polar-MMV Screening Library” (2021).
For some assays here: Entries with a potency or affinity are not part of this list.

Key:
Parameters in all cases: scale not given: direction of the effect not stated beside the values
[1] = target: Protein translocase subunit SecA (Escherichia coli (strain K12)) (UniProt P10408); assay: Assay to Identify E. coli SecA ATPase Inhibitors; format: functional; conditions: 30 µM
[2] = target: T1, Ubiquitin-activating enzyme e1, putative (Leishmania donovani (strain BPK282A1)) (UniProt E9BSI1); assay: Leishmania donovani Ubiquitin Activating Enzyme (LdE1); format: functional; conditions: 30 µM
T1 sequence (whole entry): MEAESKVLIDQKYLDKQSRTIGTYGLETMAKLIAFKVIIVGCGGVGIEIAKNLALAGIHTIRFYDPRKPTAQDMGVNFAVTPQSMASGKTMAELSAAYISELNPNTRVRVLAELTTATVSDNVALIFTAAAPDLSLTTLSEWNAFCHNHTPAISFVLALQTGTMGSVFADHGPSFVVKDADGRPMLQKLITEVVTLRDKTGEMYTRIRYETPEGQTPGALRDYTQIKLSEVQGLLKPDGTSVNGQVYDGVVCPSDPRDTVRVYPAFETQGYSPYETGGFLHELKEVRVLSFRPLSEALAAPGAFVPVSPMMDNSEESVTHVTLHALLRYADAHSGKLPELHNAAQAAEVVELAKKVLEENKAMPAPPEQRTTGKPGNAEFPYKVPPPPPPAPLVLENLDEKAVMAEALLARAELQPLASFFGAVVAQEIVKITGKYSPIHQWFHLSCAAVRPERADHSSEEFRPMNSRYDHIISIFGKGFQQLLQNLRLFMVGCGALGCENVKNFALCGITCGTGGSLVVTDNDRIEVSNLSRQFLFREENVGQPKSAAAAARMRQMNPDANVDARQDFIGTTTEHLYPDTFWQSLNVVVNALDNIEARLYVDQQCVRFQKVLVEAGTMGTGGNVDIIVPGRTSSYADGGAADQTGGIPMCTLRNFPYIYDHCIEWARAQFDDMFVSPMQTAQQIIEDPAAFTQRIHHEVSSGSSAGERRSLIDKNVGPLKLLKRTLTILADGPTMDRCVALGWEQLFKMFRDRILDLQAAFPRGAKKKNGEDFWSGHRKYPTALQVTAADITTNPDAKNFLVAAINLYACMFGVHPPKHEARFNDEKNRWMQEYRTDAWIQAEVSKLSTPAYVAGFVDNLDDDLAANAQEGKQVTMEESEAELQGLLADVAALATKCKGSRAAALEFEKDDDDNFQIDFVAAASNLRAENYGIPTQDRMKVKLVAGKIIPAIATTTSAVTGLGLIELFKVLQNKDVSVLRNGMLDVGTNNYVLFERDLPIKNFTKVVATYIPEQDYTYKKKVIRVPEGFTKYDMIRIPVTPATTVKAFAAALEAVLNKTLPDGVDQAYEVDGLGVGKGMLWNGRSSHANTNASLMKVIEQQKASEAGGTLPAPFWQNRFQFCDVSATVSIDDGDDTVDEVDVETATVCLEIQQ

[3] = target: AMP-activated protein kinase, AMPK (Homo sapiens) (UniProt P54646+O43741+P54619+Q9UGJ0+Q9Y478+Q13131+Q9UGI9); assay: AMP-dependent Kinase enzyme assay. An in vitro enzyme assay that detects ADP turnover that is directly proportional to AMPK activity. This uses naive AMPK that is activated during the assay with MK-8722; format: functional; conditions: 30 µM
[4] = target: Sialic acid-binding Ig-like lectin 9 (Homo sapiens) (UniProt Q9Y336); assay: Hs-Siglec9 ALPHAscreen SOP 20170721; conditions: 10 µM
Trypanosoma cruzi = assay: Trypanosoma cruzi phosphomannomutase and mannose-1-phosphate guanylyltransferase assay; format: functional; conditions: 10 µM
[5] = target: T2, Arginase-2, mitochondrial (Homo sapiens) (UniProt P78540); assay: in vitro enzyme assay to detect the production of urea directly proportional to the activity of Arginase II; format: functional; conditions: 33.3 µM; also: in the data most compounds retested in dose-response had high values
T2 sequence (whole entry): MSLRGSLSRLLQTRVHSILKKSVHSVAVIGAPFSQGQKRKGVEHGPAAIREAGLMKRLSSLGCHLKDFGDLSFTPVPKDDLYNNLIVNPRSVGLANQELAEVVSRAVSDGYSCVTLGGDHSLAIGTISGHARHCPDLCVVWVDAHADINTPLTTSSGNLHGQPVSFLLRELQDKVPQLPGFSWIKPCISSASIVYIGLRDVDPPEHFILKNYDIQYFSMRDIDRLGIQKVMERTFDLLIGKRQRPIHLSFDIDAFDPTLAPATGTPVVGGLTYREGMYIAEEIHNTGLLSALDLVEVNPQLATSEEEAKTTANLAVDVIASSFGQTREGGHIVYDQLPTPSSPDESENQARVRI

[6] = target: T3, Proteasome subunit beta (Trypanosoma cruzi) (UniProt O96673); assay: Trypanosoma cruzi proteasome chymotrypsin-like activity (TcProtChymo) assay.; also: in the data most compounds retested in dose-response had high values; format: functional; conditions: 9.37 µM
T3 sequence (whole entry): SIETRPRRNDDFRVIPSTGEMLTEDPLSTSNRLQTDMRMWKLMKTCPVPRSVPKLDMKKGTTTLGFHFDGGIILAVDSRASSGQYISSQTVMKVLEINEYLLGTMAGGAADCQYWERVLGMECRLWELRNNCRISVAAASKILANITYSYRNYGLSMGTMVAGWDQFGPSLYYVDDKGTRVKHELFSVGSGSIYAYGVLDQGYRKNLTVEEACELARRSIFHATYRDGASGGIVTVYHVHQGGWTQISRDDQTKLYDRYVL

Homo sapiens = species: Homo sapiens; assay: To identify inhibition of the IFN signalling (Jak-Stat) pathway via expression of an eGFP reporter gene under the control of an IFN-stimulated response element (ISRE) containing MxA promoter.; format: functional; conditions: 30 µM
[7] = target: T4, Tyrosyl-tRNA synthetase, putative (Trypanosoma cruzi (strain CL Brener)) (UniProt Q4DSP6); assay: Trypanosoma cruzi tyrosyl tRNA synthetase (TcYRS) _High Tyrosine SOP; format: functional; conditions: 30 µM; also: in the data most compounds retested in dose-response had high values
T4 sequence (whole entry): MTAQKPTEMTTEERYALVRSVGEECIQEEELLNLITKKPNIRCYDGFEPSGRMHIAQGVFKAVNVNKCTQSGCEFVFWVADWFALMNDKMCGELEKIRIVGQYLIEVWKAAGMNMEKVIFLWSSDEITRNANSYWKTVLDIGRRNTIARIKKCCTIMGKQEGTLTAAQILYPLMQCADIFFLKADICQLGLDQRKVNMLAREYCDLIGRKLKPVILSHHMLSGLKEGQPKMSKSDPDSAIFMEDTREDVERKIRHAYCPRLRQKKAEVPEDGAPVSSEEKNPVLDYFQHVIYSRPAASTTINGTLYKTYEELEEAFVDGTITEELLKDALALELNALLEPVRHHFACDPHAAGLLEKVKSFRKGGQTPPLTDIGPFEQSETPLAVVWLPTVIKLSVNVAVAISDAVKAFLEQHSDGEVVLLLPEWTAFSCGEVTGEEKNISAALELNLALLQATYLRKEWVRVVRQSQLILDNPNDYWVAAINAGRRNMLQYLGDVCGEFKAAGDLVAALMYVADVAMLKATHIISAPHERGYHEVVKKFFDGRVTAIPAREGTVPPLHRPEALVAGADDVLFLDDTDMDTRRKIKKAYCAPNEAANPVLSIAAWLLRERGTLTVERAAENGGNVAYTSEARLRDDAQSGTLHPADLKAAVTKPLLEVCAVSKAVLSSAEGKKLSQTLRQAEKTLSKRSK

[8] = target: T4, Tyrosyl-tRNA synthetase, putative (Trypanosoma cruzi (strain CL Brener)); assay: Trypanosoma cruzi tyrosyl tRNA synthetase (TcYRS) SOP; format: functional; conditions: 30 µM
[9] = target: Chromo domain-containing protein 1 (Saccharomyces cerevisiae (strain ATCC 204508 / S288c) (Baker's yeast)) (UniProt P32657); assay: ScCHD-1 Enzyme Inhibition Assay; format: functional; conditions: 30 µM; also: in the data most compounds retested in dose-response had high values
Chain of Chromo domain-containing protein 1 (Saccharomyces cerevisiae (strain ATCC 204508 / S288c) (Baker's yeast)) (P32657 whole entry, the tested form may be a part): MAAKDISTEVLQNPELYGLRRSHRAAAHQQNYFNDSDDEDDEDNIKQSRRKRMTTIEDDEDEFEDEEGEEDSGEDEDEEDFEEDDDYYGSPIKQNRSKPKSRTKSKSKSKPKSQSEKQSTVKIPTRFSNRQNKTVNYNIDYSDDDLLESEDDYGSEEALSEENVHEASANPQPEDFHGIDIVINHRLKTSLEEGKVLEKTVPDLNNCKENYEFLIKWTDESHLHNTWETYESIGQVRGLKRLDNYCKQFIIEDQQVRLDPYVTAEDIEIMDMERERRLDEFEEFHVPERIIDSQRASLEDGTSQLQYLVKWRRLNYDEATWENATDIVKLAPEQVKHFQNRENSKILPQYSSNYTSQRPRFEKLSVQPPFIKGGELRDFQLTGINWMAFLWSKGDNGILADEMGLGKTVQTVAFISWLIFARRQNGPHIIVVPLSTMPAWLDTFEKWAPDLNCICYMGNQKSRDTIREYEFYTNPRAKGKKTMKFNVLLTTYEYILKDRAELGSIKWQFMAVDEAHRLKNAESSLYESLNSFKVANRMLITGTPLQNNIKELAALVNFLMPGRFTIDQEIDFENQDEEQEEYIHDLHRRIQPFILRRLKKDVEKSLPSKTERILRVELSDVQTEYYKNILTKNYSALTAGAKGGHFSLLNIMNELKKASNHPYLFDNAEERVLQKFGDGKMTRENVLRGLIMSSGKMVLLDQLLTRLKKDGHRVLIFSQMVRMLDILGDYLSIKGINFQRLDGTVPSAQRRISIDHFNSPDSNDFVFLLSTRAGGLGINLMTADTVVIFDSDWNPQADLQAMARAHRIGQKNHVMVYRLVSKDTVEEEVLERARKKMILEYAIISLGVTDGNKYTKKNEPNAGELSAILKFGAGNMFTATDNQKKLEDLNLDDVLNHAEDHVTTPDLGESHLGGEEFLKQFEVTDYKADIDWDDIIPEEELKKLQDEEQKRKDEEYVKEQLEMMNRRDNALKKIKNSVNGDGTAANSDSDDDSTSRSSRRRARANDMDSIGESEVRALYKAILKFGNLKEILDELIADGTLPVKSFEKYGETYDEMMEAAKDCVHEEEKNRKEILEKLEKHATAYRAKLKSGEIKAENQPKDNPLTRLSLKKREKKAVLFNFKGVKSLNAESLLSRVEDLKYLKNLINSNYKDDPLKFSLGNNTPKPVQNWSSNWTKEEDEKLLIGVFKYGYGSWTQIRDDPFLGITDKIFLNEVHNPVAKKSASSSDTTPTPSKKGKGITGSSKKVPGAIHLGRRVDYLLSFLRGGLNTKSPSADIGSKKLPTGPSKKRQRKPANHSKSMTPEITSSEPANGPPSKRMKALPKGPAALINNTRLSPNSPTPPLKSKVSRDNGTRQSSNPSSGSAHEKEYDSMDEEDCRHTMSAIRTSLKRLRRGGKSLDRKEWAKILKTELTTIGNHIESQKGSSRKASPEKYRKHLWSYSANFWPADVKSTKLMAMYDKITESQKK

Chain of Protein translocase subunit SecA (Escherichia coli (strain K12)) (P10408 whole entry): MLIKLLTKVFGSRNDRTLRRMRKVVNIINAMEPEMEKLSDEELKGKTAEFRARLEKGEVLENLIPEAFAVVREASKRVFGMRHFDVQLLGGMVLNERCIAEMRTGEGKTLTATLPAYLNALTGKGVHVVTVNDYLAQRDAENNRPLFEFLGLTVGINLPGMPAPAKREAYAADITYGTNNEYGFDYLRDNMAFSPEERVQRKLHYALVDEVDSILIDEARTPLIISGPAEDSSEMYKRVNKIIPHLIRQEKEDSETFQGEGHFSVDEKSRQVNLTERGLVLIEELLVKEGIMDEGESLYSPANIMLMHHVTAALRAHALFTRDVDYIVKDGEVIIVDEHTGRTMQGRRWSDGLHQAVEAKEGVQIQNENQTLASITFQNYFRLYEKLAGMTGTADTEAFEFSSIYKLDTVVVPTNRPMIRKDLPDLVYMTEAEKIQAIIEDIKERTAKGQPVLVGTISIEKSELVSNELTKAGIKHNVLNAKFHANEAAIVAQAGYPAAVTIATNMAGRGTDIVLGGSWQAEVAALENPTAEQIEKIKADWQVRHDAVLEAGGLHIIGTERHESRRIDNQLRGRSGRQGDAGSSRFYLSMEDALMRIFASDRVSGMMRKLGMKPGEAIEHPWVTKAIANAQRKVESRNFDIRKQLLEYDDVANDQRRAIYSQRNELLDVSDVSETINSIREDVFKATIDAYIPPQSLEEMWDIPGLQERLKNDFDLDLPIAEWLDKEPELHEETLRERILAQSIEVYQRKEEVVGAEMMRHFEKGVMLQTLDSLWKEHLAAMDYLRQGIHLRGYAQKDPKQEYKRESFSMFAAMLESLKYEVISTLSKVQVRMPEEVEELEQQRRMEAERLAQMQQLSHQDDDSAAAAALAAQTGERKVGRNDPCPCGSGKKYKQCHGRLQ
Chain of Sialic acid-binding Ig-like lectin 9 (Homo sapiens) (Q9Y336 whole entry): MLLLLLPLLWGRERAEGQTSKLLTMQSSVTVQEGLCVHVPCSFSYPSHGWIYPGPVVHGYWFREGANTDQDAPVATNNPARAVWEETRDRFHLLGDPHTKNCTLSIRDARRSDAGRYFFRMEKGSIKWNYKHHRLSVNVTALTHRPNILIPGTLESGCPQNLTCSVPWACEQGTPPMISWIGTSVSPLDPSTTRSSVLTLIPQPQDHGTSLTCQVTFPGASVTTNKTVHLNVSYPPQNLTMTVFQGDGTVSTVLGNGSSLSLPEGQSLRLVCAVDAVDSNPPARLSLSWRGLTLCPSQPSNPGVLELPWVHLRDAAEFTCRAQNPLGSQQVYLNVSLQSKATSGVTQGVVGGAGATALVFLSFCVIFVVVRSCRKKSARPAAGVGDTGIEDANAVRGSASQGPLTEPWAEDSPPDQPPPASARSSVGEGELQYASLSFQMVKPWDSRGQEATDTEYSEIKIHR

Structure (SMILES) | Percent Effect [1] [%] | Percent Effect [2] [%] | Percent Effect [3] [%] | Percent Effect [4] [%] | Percent Effect (Trypanosoma cruzi) [%] | Percent Effect [5] [%] | Percent Effect [6] [%] | Percent Effect (Homo sapiens) [%] | Percent Effect [7] [%] | Percent Effect [8] [%] | Percent Effect [9] [%]
CCN(CC)C(=O)c1ccn(COc2cc(C)cc(C)c2)n1 | -0.199 | 22.7 | -7.15 | 1.4 | -0.982 | -5.81 | 14.1 | 41.2 | 4.23 | 12.8 | -12.1
CCOCC(O)CN1CCN(C(=O)CC(C)C)CC1 (configuration not stated) | -3.57 | 16.2 | -2.25 | 3.53 | -4.62 | 0.401 | 7.39 | 12.1 | 2.46 | 11.1 | -7.14
CCN(C)c1ccc(C(=O)N(CCOC)Cc2ccccn2)cc1 | -4.29 | 21.3 | -3.55 | 21.4 | 7.89 | 38.5 | 15.2 | 20.7 | 6.01 | 21 | -5.22
NS(=O)(=O)CCNC(=O)c1nnn(-c2ccccc2)c1C1CC1 | 0.0352 | 2.7 | 0.144 | -1.59 | -8.4 | 2.92 | 12.1 | 1.92 | 4.95 | 6.1 | -4.86
Cc1ccc2c(c1)CN(C(=O)C1CCCCC1)C(CN(C)C)CO2 (configuration not stated) | -4.37 | 12.2 | 11.3 | -8.18 | -4.54 | -4.41 | 12 | 8.85 | 3.23 | 9.09 | -13.3
CCN(Cc1cccc(Cl)c1)Cn1nc(C)c2c(C)onc2c1=O | -8.55 | 8.11 | -4.63 | 2.84 | -3.68 | -0.802 | -0.18 | 14.3 | 1.48 | 1.24 | -6.67
CN(Cc1cnn(C)c1)C(=O)NC1CCS(=O)(=O)C1 (configuration not stated) | 0.0061 | 4.17 | -12.4 | -0.91 | 5.15 | -0.442 | 20.5 | 6.03 | 4.21 | 7.69 | -2.71
CC1CN(C(=O)CN(Cc2ccco2)C2CC2)CCO1 (configuration not stated) | -2.04 | 0 | 2.98 | -1.26 | -3.62 | 4.84 | 0.242 | 22.1 | 1.91 | 2.35 | -8.2
CN(C(=O)Cn1nc(-c2ccc(F)cc2)ccc1=O)C1CCS(=O)(=O)C1 (configuration not stated) | -7.39 | 10.5 | 7.4 | 10.6 | 1.85 | -16.6 | 6.81 | -4.86 | 3.19 | 7.79 | -3.65
CS(=O)(=O)CCN1CCC2(CCCN(C3CCOCC3)C2=O)C1 (configuration not stated) | -4.3 | 2.74 | -4.09 | 8.46 | 2.98 | -2 | 3.85 | 13.4 | 2.08 | 11.1 | -0.555
CN(CCC#N)C(=O)CCOc1cccc(F)c1 | -2.84 | 10.5 | 0.343 | -8.13 | -0.876 | -4.73 | 10.3 | 20.8 | 3.19 | 10.4 | -3.22
Cn1nc2c(cc1=O)CN(CCc1nc3ccccc3c(=O)[nH]1)CC2 | -4.31 | 5.48 | -206 | -0.89 | 8.23 | 2.27 | 17.9 | 6.4 | -1.07 | 0 | -7.87
CS(=O)(=O)N1Cc2nccn2CC(Cn2ncccc2=O)C1 (configuration not stated) | -1.2 | 13.3 | 3.55 | 5.03 | -5.79 | -26 | 7.18 | 0.368 | 3.12 | 12.5 | -4.85
Cc1cc(N(C)Cc2cc(C)on2)n2nc(C)c(C)c2n1 | 1.74 | 4.17 | -0.739 | -6.39 | -6.71 | 1.32 | 11.4 | 10.3 | 2.1 | 7.69 | -5.04
Cc1ccc(C2CSCCN2C(=O)C2=CCCC2)o1 (configuration not stated) | -5.63 | 8.11 | -2.27 | 26.9 | 0.684 | 1.24 | 2.83 | -24 | 1.07 | 6.17 | -2.84
CC1CN(C)CCN1C(=O)c1ccn(-c2cccc(Cl)c2)n1 (configuration not stated) | -4.4 | 5.2 | 3.41 | 8.46 | 3 | -4.98 | -5.91 | -0.574 | 2.91 | 9.76 | -7.43
O=C(c1cnco1)N1CCCC(Cc2cccc3ncccc23)C1 (configuration not stated) | -1.91 | -4.05 | 15.2 | -0.964 | 7.51 | 0.696 | 8.42 | 17.8 | 1.07 | 9.09 | -18.8
CCc1nnc2n1CCN(C(=O)c1cc(Br)c[nH]1)C2 | -5.48 | 23.4 | -0.82 | 9.55 | 8.05 | -1.78 | 13 | -20.8 | 9.71 | 19.5 | -10.3
COc1cc2cc(C(=O)O)n(C)c2cc1OC | -4.26 | -4 | 7.45 | 10.6 | -0.982 | -10 | 9.61 | -15.2 | 4.23 | 0 | -6.18
CO[C@H]1CCN(S(=O)(=O)c2cn(C)cn2)[C@H]1Cc1cccnc1 | -3.74 | 8 | -3.32 | -5.55 | 6.37 | -49.6 | 7.86 | -0.203 | 3.12 | 15 | -9.19
Cc1cc(=O)n2ncnc2n1CC(O)c1cc(F)ccc1F (configuration not stated) | -4.1 | 18.4 | 1.21 | -4.45 | 5.55 | 1.18 | 15.6 | 6.3 | 5.32 | 20.8 | -3.49
CCn1nccc1CNC(=O)NC1CCCCC1 | -3.38 | 7.79 | 7.6 | -2.52 | -7.18 | 0 | 9.98 | 12 | 1.07 | 3.7 | -2.19
